“And” between values parts separate entries of the source, which are not always exact repeats. Equal values may be shown once. Screen size: about 300,000 compounds; about 5,400 (1.8%) were called active. Not shown: some 28% with an inconclusive outcome. Shown is part of a subset that was picked to be rich in actives. Values without a mark were called inactive. The call rests on the fitted dose curve; tested in HEK293 cells.
On the % scale 0 is the no-effect control and ±100 the full control effect; potency means the concentration at half of the fitted maximal effect.

The assay is described as follows: qHTS for inhibitors of binding or entry into cells for Marburg Virus. As to conditions: Marburg virus pseudotyped entry inhibition, cell reporter; series mostly up to 37.8 µM; activity change, negative = inhibition: at the top concentration.
As for `Cc1ccc(C)c(N2CCN(C(=O)CCc3nc(-c4cccc(C(F)(F)F)c4)no3)CC2)c1`, the “activity change, negative = inhibition” value was -1.91%. Consider `Cn1c(Cl)cnc1[C@H]1CC(=O)c2cc(Cl)ccc2O1`, for which the Potency is 10 µM (active). Consider `O=C(c1ccc2c(c1)N(Cc1ccc(F)cc1)C(=O)c1ccccc1S2(=O)=O)N1CCN(c2ccccn2)CC1`, for which the Potency was 5.01 µM (active) and 3.16 µM (active).

On to `Cc1c(NC(=O)C(C)OC(=O)c2ccccc2O)c(=O)n(-c2ccccc2)n1C` (stereo not drawn), for which the “activity change, negative = inhibition” value is -14.6%. For the compound `COc1ccccc1CNC(=O)c1ccc(SC)cc1OC`, the “activity change, negative = inhibition” value is 0.424%. In the case of `CCOc1ccc(CN2CCCN(C)CC2)cc1`, the “activity change, negative = inhibition” value is -2.41%. As to `Cc1ccc(S(=O)(=O)N2CCCC(C(=O)N3CCN(C)CC3)C2)cc1` (stereo not drawn), the “activity change, negative = inhibition” value was 8.49%. Still for that read-out and setting: the value for `O=C(Nc1c[nH]c(=O)[nH]c1=O)OCc1ccccc1` was 27.8% [at 46.1 µM]. On the same count and under the same terms, the value for `COc1ccc(S(=O)(=O)N2CCN(CC(=O)N3c4ccccc4CC3C)CC2)cc1OC` (stereo not drawn) was 1.43%; that for `CC1=C(C(=O)NC2CC(C)(C)Cc3c2cnn3-c2ccc(C)cc2)OCCO1` (stereo not drawn) was -19.3%; that for `O=C(Nc1ccccc1)C1CCN(C(=O)c2ccc(Br)cc2)CC1` was -6.33%.

As for `Cc1ccc(Nc2nnc(SC(C)C(=O)NC3CC3)s2)cc1` (stereo not drawn), the “activity change, negative = inhibition” value is 11.7%.

On to `COc1ccccc1CC(=O)NCCc1c[nH]c2ccccc12`, for which the “activity change, negative = inhibition” value was -23.9% [at 46.1 µM].

Take `COc1cc(-c2cc(C(=O)OCC(=O)Nc3ccc4c(c3)OCO4)c3ccccc3n2)cc(OC)c1OC`: the “activity change, negative = inhibition” value is -0.942%. Same read-out and setting: to `c1ccc2cc(OCCN3CCCC3)ccc2c1` belongs -7.89%.

In the case of `O=C1CN(C(=O)COc2c(Cl)cccc2Cl)c2ccccc2N1`, the “activity change, negative = inhibition” value is 18.3%. In the case of `c1ccc2c(c1)C(=NC1CCCCC1)NC2=NC1CCCCC1`, the Potency was 5.8 µM (active).

For the compound `COc1ccccc1N(CC(=O)Nc1c(C)n(C)n(-c2ccccc2)c1=O)S(=O)(=O)c1ccccc1`, the “activity change, negative = inhibition” value was 1.4%.

`Cc1ccc(NNC(=O)c2c(F)cccc2Cl)cc1Cl`: the “activity change, negative = inhibition” value is -18.7% [at 46.1 µM]. As to `Cc1ccc2occ(/C=N/NC(=O)c3ccccc3C)c(=O)c2c1`, the “activity change, negative = inhibition” value is 24.7%. For `CCNC(=O)CCc1nc(-c2ccc(C(C)(C)C)cc2)no1`, the Potency was 8.91 µM (active). With `CC1CCN(C(=O)CCc2nnc3ccc(NCc4ccco4)nn23)CC1`, the Potency is 3.16 µM (active). For the compound `Cc1c(CN2CCC(CO)(CCOc3ccccc3)CC2)[nH]c2ccc(Cl)cc12`, the Potency is 2.82 µM (active). Turning to `Cc1c(NC(=O)CN(C)CC(=O)Nc2ccc(F)c(F)c2F)c(=O)n(-c2ccccc2)n1C`, the “activity change, negative = inhibition” value is -3.68%. On the same count and under the same terms, to `CC(C)Oc1ccc(S(=O)(=O)N2CCOCC2)cc1NC(=O)C1CSC2(C)CCC(=O)N12` (stereo not drawn) belongs -14.7% [at 46.1 µM]; to `COc1cccc(CNC(=O)CCC2CCCN(C(=O)c3ccc(F)c(Cl)c3)C2)c1` (stereo not drawn), 2.45%. Turning to `Cc1ccc(Br)c(NS(=O)(=O)c2cccc(C(=O)N3CCNC(=O)C3)c2)c1`, the “activity change, negative = inhibition” value is -6.8%.

On to `Cc1ccc(/C=N/NC(=O)C2=NNC(c3ccccc3)(c3ccccc3)C2)c(O)c1`, for which the Potency was 8.91 µM (active).

In the case of `COc1cc(/C=N/NC(=O)Nc2ccccc2)ccc1OCCOc1ccccc1C`, the Potency was 2.31 µM (active). Same read-out and setting: to `C=CCn1c(C)cc(C2=NNC(=NCC)SC2)c1C` belongs 1.16 µM (active).

On to `CCc1cccc(C)c1NC(=S)N(CCCN1CCN(C)CC1)Cc1cccs1`, for which the Potency was 10 µM (active). For the compound `O=C(CN1C(=O)/C(=C\c2ccc(C(F)(F)F)cc2)Sc2ccccc21)NCc1ccco1`, the “activity change, negative = inhibition” value was 11.6%. Still for that read-out and setting: to `CC(C=Cc1ccccc1)=NNS(=O)(=O)c1ccc([N+](=O)[O-])cc1` belongs 5.6% [at 46.1 µM]; to `CN(C)C(=O)c1ccc(NC(=O)c2ccccc2-c2ccccc2)cc1`, 0.637% [at 46.1 µM]; to `CCOc1ccc(CN2CCNC(=O)C2CC(=O)NCCCC2CCCC2)cc1` (stereo not drawn), 10.3%. The same measure, in the same setting: the value for `Cc1ccc(C)c(C(C)NC(=O)C2CCCO2)c1` (stereo not drawn) was -16.9% [at 46.1 µM]; that for `O=C(Nc1ccc(S(=O)(=O)Nc2ccccn2)cc1)c1ccccc1` was 1.38%. The same measure, in the same setting: to `COc1ccc(-c2[nH]ncc2CN(C)Cc2cccnc2)c(F)c1` belongs -0.344%. Regarding `CCc1ccc(N(C(=O)c2csnn2)C(C(=O)NC2CCCCC2)c2cccnc2)cc1` (stereo not drawn), the “activity change, negative = inhibition” value is -14.8% [at 46.1 µM]. Still for that read-out and setting: the value for `CN1CCN(c2ccc(NC(=O)c3cc(Cl)c4c(c3)OCCO4)cc2)CC1` was -14.5% [at 46.1 µM]; that for `COc1cccc(N(CC(=O)NC2CCCCCC2)S(=O)(=O)c2ccccc2)c1` was 15.1%; that for `C=CCOc1cccc(CNCc2cccnc2)c1` was 15.2% [at 46.1 µM].

Regarding `Cc1c(C(=O)N2CCOCC2)[nH]c2ccc(OCc3ccccc3)cc12`, the Potency entry is “inactive”. As to `N=c1c2c(-c3ccccc3)c(-c3ccccc3)n(Cc3ccccc3)c2ncn1CCCO`, the Potency is 5.8 µM (active). With `Cc1ccc(C)c(NC(=O)C2Cc3ccccc3CN2C(=O)OCc2ccccc2)c1` (stereo not drawn), the Potency is 2.51 µM (active). In the case of `CCOc1ccc2ccccc2c1/C=N/NC(=O)c1c(C)cc(C)[nH]c1=O`, the “activity change, negative = inhibition” value was 22% [at 46.1 µM]. On to `CCCn1nc(NS(=O)(=O)c2ccc(F)cc2)c2cc3ccccc3nc21`, for which the “activity change, negative = inhibition” value was -1.54% [at 46.1 µM]. On to `NC(=O)Cn1cc(/C=N\NS(=O)(=O)c2ccccc2)c2ccccc21`, for which the “activity change, negative = inhibition” value is -7.13% [at 46.1 µM]. Same read-out and setting: to `COc1ccc(CNC(=O)C(C)NCc2ccccc2Cl)cc1` (stereo not drawn) belongs -8.02%. Still for that read-out and setting: the value for `CCCCCOc1ccc(CSC2=NCCN2)cc1[N+](=O)[O-]` was -35.4%; that for `Cn1c(Cc2cccs2)nnc1SCC(=O)Nc1ccccc1` was 6.62%. For the compound `O=C(NCc1nnc(SCC(=O)N2CCCCCC2)o1)c1ccc(F)cc1`, the “activity change, negative = inhibition” value is -7.97%. Regarding `COc1cc(/C=N/NC(=O)c2cccnc2)ccc1OC(=O)c1cccc(Br)c1`, the “activity change, negative = inhibition” value is 2.52%.

For the origin of these results see PubChem BioAssay AID540276 (National Center for Advancing Translational Sciences (NCATS), 2011).
